# Measured values published in PMC8384837, “Expanding the binding specificity for RNA recognition by a PUF domain”.
# Positions count from the first letter of the chain named.
# How the values were obtained:
# Experiment in all cases: yeast three-hybrid, YBZ-1, SC-Leu-His + 0.5 mM 3-AT, 4 days
# Conditions in all cases: tags: N-Gal4 AD-HA kept; label: inside an RPR1-promoter hybrid RNA with tandem MS2 sites; ssRNA
# PUM1 PUF domain R7-KGS = PUM1 PUF domain R7-KGS (Homo sapiens, UniProt Q14671 828-1176, S1079K;N1080G;E1083S)
# In short: (§1)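 The interaction score is the log change in how often each variant appears, from input to selection. Frequencies came from PCR-amplified, Illumina-sequenced repeat regions of Pumilio-1 PUF domain libraries grown in strain YBZ-1 (LexA–MS2 coat fusion, HIS3 reporter) alongside matching RNA elements. Input plates were SC-Leu and selection plates were SC-Leu-His + 0.5 mM 3-AT, each for four days, and the log2 calculation used a pseudocount of 1 where a variant was absent.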
# PUM1 PUF domain R7-KRS = PUM1 PUF domain R7-KRS (Homo sapiens, UniProt Q14671 828-1176, S1079K;N1080R;E1083S)
# In short: as §1
# PUM1 PUF domain R4-DWE = PUM1 PUF domain R4-DWE (Homo sapiens, UniProt Q14671 828-1176, N971D;H972W;Q975E)
# In short: as §1
# PUM1 PUF domain R3-LRC = PUM1 PUF domain R3-LRC (Homo sapiens, UniProt Q14671 828-1176, C935L;Q939C)
# In short: as §1
# PUM1 PUF domain R3-TME = PUM1 PUF domain R3-TME (Homo sapiens, UniProt Q14671 828-1176, C935T;R936M;Q939E)
# In short: as §1
# PUM1 PUF domain R3-LYA = PUM1 PUF domain R3-LYA (Homo sapiens, UniProt Q14671 828-1176, C935L;R936Y;Q939A)
# In short: as §1
# PUM1 PUF domain R3-RDS = PUM1 PUF domain R3-RDS (Homo sapiens, UniProt Q14671 828-1176, C935R;R936D;Q939S)
# In short: as §1
# PUM1 PUF domain R1-KLL = PUM1 PUF domain R1-KLL (Homo sapiens, UniProt Q14671 828-1176, S863K;R864L;Q867L)
# In short: as §1
# PUM1 PUF domain R5-KGR = PUM1 PUF domain R5-KGR (Homo sapiens, UniProt Q14671 828-1176, C1007K;R1008G;Q1011R)
# In short: as §1
# PUM1 PUF domain R5-PRA = PUM1 PUF domain R5-PRA (Homo sapiens, UniProt Q14671 828-1176, C1007P;Q1011A)
# In short: as §1
# PUM1 PUF domain R8-QWS = PUM1 PUF domain R8-QWS (Homo sapiens, UniProt Q14671 828-1176, N1122Q;Y1123W;Q1126S)
# In short: as §1
# PUM1 PUF domain R4-WAG = PUM1 PUF domain R4-WAG (Homo sapiens, UniProt Q14671 828-1176, N971W;H972A;Q975G)
# In short: as §1
# PUM1 PUF domain R8-HWL = PUM1 PUF domain R8-HWL (Homo sapiens, UniProt Q14671 828-1176, N1122H;Y1123W;Q1126L)
# In short: as §1
# PUM1 PUF domain R3-CNY = PUM1 PUF domain R3-CNY (Homo sapiens, UniProt Q14671 828-1176, R936N;Q939Y)
# In short: as §1
# PUM1 PUF domain R6-SFQ = target: T1, PUM1 PUF domain R6-SFQ (Homo sapiens, UniProt Q14671 828-1176, N1043S;Y1044F)
# T1 sequence: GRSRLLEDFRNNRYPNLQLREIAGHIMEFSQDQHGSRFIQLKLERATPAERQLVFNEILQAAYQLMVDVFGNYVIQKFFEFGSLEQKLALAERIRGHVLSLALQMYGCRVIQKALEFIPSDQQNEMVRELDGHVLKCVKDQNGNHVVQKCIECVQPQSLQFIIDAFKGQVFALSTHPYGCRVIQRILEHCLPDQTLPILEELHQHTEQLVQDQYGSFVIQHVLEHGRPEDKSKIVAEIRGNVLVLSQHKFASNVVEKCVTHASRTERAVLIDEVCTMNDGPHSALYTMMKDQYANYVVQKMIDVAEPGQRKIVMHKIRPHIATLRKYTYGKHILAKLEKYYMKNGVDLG
# In short: as §1
# PUM1 PUF domain R6-HFG = target: T2, PUM1 PUF domain R6-HFG (Homo sapiens, UniProt Q14671 828-1176, N1043H;Y1044F;Q1047G)
# T2 sequence: T1 sequence with S216H, Q220G
# In short: as §1
# PUM1 PUF domain R8-VHR = PUM1 PUF domain R8-VHR (Homo sapiens, UniProt Q14671 828-1176, N1122V;Y1123H;Q1126R)
# In short: as §1
# PUM1 PUF domain R4-GWY = PUM1 PUF domain R4-GWY (Homo sapiens, UniProt Q14671 828-1176, N971G;H972W;Q975Y)
# In short: as §1
# PUM1 PUF domain R7-RRM = PUM1 PUF domain R7-RRM (Homo sapiens, UniProt Q14671 828-1176, S1079R;N1080R;E1083M)
# In short: as §1
# PUM1 PUF domain R8-HFS = PUM1 PUF domain R8-HFS (Homo sapiens, UniProt Q14671 828-1176, N1122H;Y1123F;Q1126S)
# In short: as §1
sequence,measurement,setting,value
GGCUAGAACUAGUGGAUCCCCCGGCGCCCGGCGGCUCGAGCCCGGGUAAGUUUAAAUAGUCUGCAUGCCGCCGGGCGCCAUGCCUGCAGGUCGACUCUAGAAAACAUG,binding signal,PUM1 PUF domain R7-KGS,3.39 log2 enrichment (interaction score)
same,binding signal,PUM1 PUF domain R7-KRS,2.06 log2 enrichment (interaction score)
GGCUAGAACUAGUGGAUCCCCCGGCGCCCGGCGGCUCGAGCCCGGGUAAGUGUAGAUAGUCUGCAUGCCGCCGGGCGCCAUGCCUGCAGGUCGACUCUAGAAAACAUG,binding signal,PUM1 PUF domain R4-DWE,4.93 log2 enrichment (interaction score)
GGCUAGAACUAGUGGAUCCCCCGGCGCCCGGCGGCUCGAGCCCGGGUAAGUGUAAGUAGUCUGCAUGCCGCCGGGCGCCAUGCCUGCAGGUCGACUCUAGAAAACAUG,binding signal,PUM1 PUF domain R3-LRC,3.66 log2 enrichment (interaction score)
same,binding signal,PUM1 PUF domain R3-TME,4.56 log2 enrichment (interaction score)
same,binding signal,PUM1 PUF domain R3-LYA,4.73 log2 enrichment (interaction score)
GGCUAGAACUAGUGGAUCCCCCGGCGCCCGGCGGCUCGAGCCCGGGUAAGUGUAAUUAGUCUGCAUGCCGCCGGGCGCCAUGCCUGCAGGUCGACUCUAGAAAACAUG,binding signal,PUM1 PUF domain R3-RDS,2.88 log2 enrichment (interaction score)
same,binding signal,PUM1 PUF domain R3-LYA,4.81 log2 enrichment (interaction score)
GGCUAGAACUAGUGGAUCCCCCGGCGCCCGGCGGCUCGAGCCCGGGUAAGUGUAAAUUGUCUGCAUGCCGCCGGGCGCCAUGCCUGCAGGUCGACUCUAGAAAACAUG,binding signal,PUM1 PUF domain R1-KLL,3.14 log2 enrichment (interaction score)
GGCUAGAACUAGUGGAUCCCCCGGCGCCCGGCGGCUCGAGCCCGGGUAAGUGUCAAUAGUCUGCAUGCCGCCGGGCGCCAUGCCUGCAGGUCGACUCUAGAAAACAUG,binding signal,PUM1 PUF domain R5-KGR,4.53 log2 enrichment (interaction score)
GGCUAGAACUAGUGGAUCCCCCGGCGCCCGGCGGCUCGAGCCCGGGUAAGUGUGAAUAGUCUGCAUGCCGCCGGGCGCCAUGCCUGCAGGUCGACUCUAGAAAACAUG,binding signal,PUM1 PUF domain R5-PRA,1.9 log2 enrichment (interaction score)
GGCUAGAACUAGUGGAUCCCCCGGCGCCCGGCGGCUCGAGCCCGGGUAAGUGUUAAUAGUCUGCAUGCCGCCGGGCGCCAUGCCUGCAGGUCGACUCUAGAAAACAUG,binding signal,PUM1 PUF domain R5-PRA,2.94 log2 enrichment (interaction score)
GGCUAGAACUAGUGGAUCCCCCGGCGCCCGGCGGCUCGAGCCCGGGUAAGUGUAAAUCGUCUGCAUGCCGCCGGGCGCCAUGCCUGCAGGUCGACUCUAGAAAACAUG,binding signal,PUM1 PUF domain R1-KLL,4.54 log2 enrichment (interaction score)
GGCUAGAACUAGUGGAUCCCCCGGCGCCCGGCGGCUCGAGCCCGGGUAAGUGUAAAUAGUCUGCAUGCCGCCGGGCGCCAUGCCUGCAGGUCGACUCUAGAAAACAUG,binding signal,PUM1 PUF domain R8-QWS,4.13 log2 enrichment (interaction score)
same,binding signal,PUM1 PUF domain R4-WAG,2.25 log2 enrichment (interaction score)
same,binding signal,PUM1 PUF domain R8-HWL,3.96 log2 enrichment (interaction score)
same,binding signal,PUM1 PUF domain R3-CNY,3.55 log2 enrichment (interaction score)
same,binding signal,PUM1 PUF domain R6-SFQ,2.98 log2 enrichment (interaction score)
same,binding signal,PUM1 PUF domain R6-HFG,5.43 log2 enrichment (interaction score)
same,binding signal,PUM1 PUF domain R5-PRA,4.36 log2 enrichment (interaction score)
same,binding signal,PUM1 PUF domain R8-VHR,3.13 log2 enrichment (interaction score)
same,binding signal,PUM1 PUF domain R3-LYA,2.44 log2 enrichment (interaction score)
GGCUAGAACUAGUGGAUCCCCCGGCGCCCGGCGGCUCGAGCCCGGGUAAGUGUACAUAGUCUGCAUGCCGCCGGGCGCCAUGCCUGCAGGUCGACUCUAGAAAACAUG,binding signal,PUM1 PUF domain R4-WAG,3.92 log2 enrichment (interaction score)
GGCUAGAACUAGUGGAUCCCCCGGCGCCCGGCGGCUCGAGCCCGGGUAAGUGUAUAUAGUCUGCAUGCCGCCGGGCGCCAUGCCUGCAGGUCGACUCUAGAAAACAUG,binding signal,PUM1 PUF domain R4-WAG,4.74 log2 enrichment (interaction score)
same,binding signal,PUM1 PUF domain R4-GWY,5.08 log2 enrichment (interaction score)
GGCUAGAACUAGUGGAUCCCCCGGCGCCCGGCGGCUCGAGCCCGGGUAAGUCUAAAUAGUCUGCAUGCCGCCGGGCGCCAUGCCUGCAGGUCGACUCUAGAAAACAUG,binding signal,PUM1 PUF domain R7-RRM,4.89 log2 enrichment (interaction score)
same,binding signal,PUM1 PUF domain R7-KRS,4.34 log2 enrichment (interaction score)
GGCUAGAACUAGUGGAUCCCCCGGCGCCCGGCGGCUCGAGCCCGGGUAAGCGUAAAUAGUCUGCAUGCCGCCGGGCGCCAUGCCUGCAGGUCGACUCUAGAAAACAUG,binding signal,PUM1 PUF domain R8-HWL,4.14 log2 enrichment (interaction score)
same,binding signal,PUM1 PUF domain R8-VHR,3.33 log2 enrichment (interaction score)
same,binding signal,PUM1 PUF domain R8-HFS,2.47 log2 enrichment (interaction score)
